Records with an inconclusive call do not appear. More than one record can exist for a structure, and the calls need not agree. Active and inactive are the calls of the source. The calls were made as follows, unless noted: active = hit-call score of the fitted dose curve at least 0.9, where 1 is the maximum; inconclusive = response in the unintended direction; inactive = score below 0.9.
Columns and labels:
[1] = system: Sodium/Iodide Symporter (NIS), SLC5A5 (gene 6528); assay: CPHEA_Stoker_NIS_Inhibition_RAIU: CPHEA's Radioactive Iodide Uptake (RAIU) Assay for Sodium/Iodide Symporter (NIS) Inhibition, Stoker and Laws Labs (AID 2283841)
How it was run: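 hNIS-HEK293T-EPA cells incubated 2 h at room temperature with compound (0.001–100 uM, 0.5% DMSO) and 329 pM final 125I in HBSS/10 mM HEPES, pH 7.4. Intracellular 125I counted; normalised to DMSO maximal uptake, triplicate, three biological replicates.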

[2] = CPHEA_Stoker_NIS_Cytotoxicity: Cytotoxicity Assessment for CPHEA's Radioactive Iodide Uptake (RAIU) Assay for Sodium/Iodide Symporter (NIS) Inhibition, Stoker and Laws Labs (AID 2283897);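 as to AC50: active means loss of ATP signal versus DMSO meaning cytotoxicity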
How it was run: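 hNIS-HEK293T-EPA cells, human NIS expressed in HEK293T, treated 2 h with chemicals (0.001–100 uM, 0.5% final DMSO). ATP content read by CellTiter-Glo luminescence; loss of signal analysed relative to DMSO.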

[3] = target: human Thyroid hormone Receptor beta (TRb), THRB (gene 7068) (UniProt P10828); assay: ATG_hTRb_XSP2: Attagene TRANS-FACTORIAL Multi-Species (XSP2) HepG2 Assay for human Thyroid hormone Receptor beta (TRb) (AID 2283840);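 also: actives raise reporter mRNA so potency reflects agonist-like gain of signal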
How it was run: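 Transient transfection of human HepG2 with multi-species NR-Gal4/GAL4-UAS reporter constructs; 24 h compound treatment; RNA isolation, reverse transcription, PCR and HpaI digest; capillary electrophoresis of labeled fragments; activity fitted upward versus DMSO.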

[4] = target: frog Thyroid hormone Receptor alpha (TRa), thra-a (gene 397942) (UniProt P15204); assay: ATG_frTRa_XSP2: Attagene TRANS-FACTORIAL Multi-Species (XSP2) HepG2 Assay for frog Thyroid hormone Receptor alpha (TRa) (AID 2283839);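 as to AC50: AC50 reflects induction of frog TRa-driven reporter mRNA above DMSO baseline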
How it was run: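 Transfect HepG2 with multiple reporter units (GAL4-UAS), dose chemical, incubate 24 h. Isolate RNA, reverse-transcribe, PCR-amplify reporter, label with 6-FAM by primer extension, digest with HpaI, run capillary electrophoresis; induction scored against DMSO.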

[5] = CEETOX_H295R_11DCORT_noMTC: CeeTox H295R High-throughput Steroidogenesis Assay for 11-Deoxycortisol (11DCORT), maximum tolerated concentration (MTC) filtered results only (AID 2283911; active = hit-call score of the fitted dose curve at least 0.9, where 1 is the maximum; inactive = score below 0.9); conditions: actives raise or lower the signal
How it was run: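 Steroidogenesis was stimulated in H295R cells with 10 uM forskolin for 48 h before a 48 h chemical exposure. Secreted 11-deoxycortisol was measured by tandem mass spectrometry and fitted bidirectionally against DMSO controls.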

[6] = CEETOX_H295R_OHPREG_noMTC: CeeTox H295R High-throughput Steroidogenesis Assay for OH-Pregnenolone (OHPREG), maximum tolerated concentration (MTC) filtered results only (AID 2283912; active = hit-call score of the fitted dose curve at least 0.9, where 1 is the maximum; inactive = score below 0.9); conditions: actives raise or lower the signal
How it was run: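 H295R human adrenal cells, forskolin-prestimulated (10 uM, 48 h), then exposed to test chemical in 0.1% DMSO for 48 h. 17alpha-hydroxypregnenolone in medium measured by HPLC-MS/MS after MTBE extraction; bidirectional fit versus DMSO, concentrations not MTC-filtered.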

[7] = CEETOX_H295R_OHPROG_noMTC: CeeTox H295R High-throughput Steroidogenesis Assay for OH-Progesterone (OHPROG), maximum tolerated concentration (MTC) filtered results only (AID 2283914; active = hit-call score of the fitted dose curve at least 0.9, where 1 is the maximum; inactive = score below 0.9); conditions: actives raise or lower the signal
How it was run: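 H295R human adrenal cells prestimulated 48 h with 10 uM forskolin, then exposed 48 h to test chemical (0.1% DMSO final). Medium 17alpha-hydroxyprogesterone extracted with MTBE, quantified by HPLC-MS/MS; bidirectional fit versus DMSO, concentrations not MTC-filtered.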

[8] = target: zebrafish Thyroid Hormone Receptor beta (TRb), thrb (gene 30607) (UniProt Q9PVE4); assay: ATG_zfTRb_XSP2: Attagene TRANS-FACTORIAL Multi-Species (XSP1) HepG2 Assay for zebrafish Thyroid Hormone Receptor beta (TRb) (AID 2283836)
How it was run: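 Human liver HepG2, transient MRTU transfection (NR-Gal4 chimeras, GAL4-UAS reporters); 24 h compound exposure; total RNA → oligo(dT) RT → PCR → 6-FAM label → HpaI cut → CE fluorescence. DMSO = negative control/baseline.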

[9] = ATG_XTT_Cytotoxicity_XSP2: Cytotoxicity Assessment in the Attagene TRANS-FACTORIAL Multi-Species (XSP2) HepG2 Assay (AID 2283837)
How it was run: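 HepG2 cells, transiently transfected with multiple reporter constructs, exposed to chemical for 24 h. Cell number assessed with XTT fluorescence read-out; loss of signal fitted relative to DMSO.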

[10] = target: human Thyroid hormone Receptor alpha (TRa), THRA (gene 7067) (UniProt P10827); assay: ATG_hTRa_XSP2: Attagene TRANS-FACTORIAL Multi-Species (XSP2) HepG2 Assay for human Thyroid hormone Receptor alpha (TRa) (AID 2283838)
How it was run: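 HepG2 cells were transiently transfected with GAL4-UAS reporter units for chimeric human TRa-Gal4 and dosed for 24 hours, with 3 nM 6-alpha-fluorotestosterone and 1.5 nM norgestrel present. Reporter mRNA was quantified by RT-PCR, FAM labelling and capillary electrophoresis, with gain of signal fitted versus DMSO.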

Measured: AC50

Chain of human Thyroid hormone Receptor beta (TRb), THRB (gene 7068) (P10828 whole entry, looked up, the tested form may be a part): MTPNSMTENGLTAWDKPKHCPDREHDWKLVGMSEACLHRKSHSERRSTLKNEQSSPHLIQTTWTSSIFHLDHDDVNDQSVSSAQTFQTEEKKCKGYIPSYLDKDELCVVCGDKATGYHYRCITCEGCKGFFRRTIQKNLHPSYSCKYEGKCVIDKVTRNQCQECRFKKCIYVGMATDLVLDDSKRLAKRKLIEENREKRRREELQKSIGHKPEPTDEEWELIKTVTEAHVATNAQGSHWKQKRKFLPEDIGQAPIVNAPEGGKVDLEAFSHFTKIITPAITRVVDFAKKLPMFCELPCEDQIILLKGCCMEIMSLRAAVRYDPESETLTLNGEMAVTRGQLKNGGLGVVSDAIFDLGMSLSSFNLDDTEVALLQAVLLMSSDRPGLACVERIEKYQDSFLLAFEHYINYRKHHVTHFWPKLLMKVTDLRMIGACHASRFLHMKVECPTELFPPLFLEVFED
Chain of human Thyroid hormone Receptor alpha (TRa), THRA (gene 7067) (P10827 whole entry, looked up, the tested form may be a part): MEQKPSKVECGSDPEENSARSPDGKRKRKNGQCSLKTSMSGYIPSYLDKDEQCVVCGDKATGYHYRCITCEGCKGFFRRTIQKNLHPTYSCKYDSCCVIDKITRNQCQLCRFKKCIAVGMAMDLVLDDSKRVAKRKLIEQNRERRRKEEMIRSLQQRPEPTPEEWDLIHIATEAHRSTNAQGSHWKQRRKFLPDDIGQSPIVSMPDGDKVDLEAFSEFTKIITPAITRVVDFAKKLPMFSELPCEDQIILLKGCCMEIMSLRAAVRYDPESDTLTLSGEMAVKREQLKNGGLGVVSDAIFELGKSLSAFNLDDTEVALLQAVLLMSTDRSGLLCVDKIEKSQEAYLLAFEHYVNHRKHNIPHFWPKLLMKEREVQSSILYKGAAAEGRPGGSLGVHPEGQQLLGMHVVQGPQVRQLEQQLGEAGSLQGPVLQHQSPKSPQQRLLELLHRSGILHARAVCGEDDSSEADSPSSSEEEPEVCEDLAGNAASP
Chain of zebrafish Thyroid Hormone Receptor beta (TRb), thrb (gene 30607) (Q9PVE4 whole entry, looked up, the tested form may be a part): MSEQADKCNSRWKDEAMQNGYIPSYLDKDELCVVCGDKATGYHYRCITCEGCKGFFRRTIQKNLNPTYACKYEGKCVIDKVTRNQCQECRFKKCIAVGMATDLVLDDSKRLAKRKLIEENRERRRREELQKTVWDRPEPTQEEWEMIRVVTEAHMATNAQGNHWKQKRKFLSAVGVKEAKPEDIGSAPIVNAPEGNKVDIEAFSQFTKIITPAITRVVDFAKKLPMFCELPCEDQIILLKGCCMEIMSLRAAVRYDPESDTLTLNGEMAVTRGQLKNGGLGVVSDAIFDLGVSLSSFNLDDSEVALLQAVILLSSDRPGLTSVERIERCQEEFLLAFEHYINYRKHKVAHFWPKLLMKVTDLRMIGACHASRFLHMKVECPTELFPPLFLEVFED
Chain of frog Thyroid hormone Receptor alpha (TRa), thra-a (gene 397942) (P15204 whole entry, looked up, the tested form may be a part): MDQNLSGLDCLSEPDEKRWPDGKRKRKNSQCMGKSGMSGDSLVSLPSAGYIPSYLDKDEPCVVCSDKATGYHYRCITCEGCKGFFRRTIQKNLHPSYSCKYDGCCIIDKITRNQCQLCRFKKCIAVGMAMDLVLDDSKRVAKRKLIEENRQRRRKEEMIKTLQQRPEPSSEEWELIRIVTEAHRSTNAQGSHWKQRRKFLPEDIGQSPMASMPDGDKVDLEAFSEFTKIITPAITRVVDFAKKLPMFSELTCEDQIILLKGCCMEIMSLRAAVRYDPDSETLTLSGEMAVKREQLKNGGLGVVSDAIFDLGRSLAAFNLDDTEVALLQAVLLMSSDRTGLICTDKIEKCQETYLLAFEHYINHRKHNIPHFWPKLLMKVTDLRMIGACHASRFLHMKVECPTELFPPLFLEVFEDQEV

ClC1=C(Cl)[C@]2(Cl)[C@H]3[C@H]([C@@H]4C=C[C@H]3C4)[C@@]1(Cl)C2(Cl)Cl
inactive: [1] | [2]

COP(=S)(OC)SCN1C(=O)c2ccccc2C1=O
inactive: [2]

C[C@]12C=CC3=C4CCC(=O)C=C4CC[C@H]3[C@@H]1CC[C@@H]2O
active: [3] 0.0256 µM

Cc1cc(N=Nc2ccccc2C)ccc1N
inactive: [1] | [2]

CCCCCOC(=O)c1ccccc1C(=O)OCCCCC
inactive: [4] | [3] | [2] | [5] | [6] | [7]

O=[N+]([O-])C(Br)(CO)CO
inactive: [2]

c1ccc2c(c1)oc1ccccc12
inactive: [1] | [2]

CCCCOC(=O)c1ccccc1C(=O)OCc1ccccc1
not listed: [9] | [10]
inactive: all other assays above

O=[N+]([O-])c1ccc(Oc2ccc(Cl)cc2Cl)cc1
not listed: [5] | [6] | [7]
inactive: all other assays above

CC(C)COC(=O)c1ccccc1C(=O)OCC(C)C
inactive: [2] | [5] | [6] | [7]

C=CCc1ccc2c(c1)OCO2
inactive: [5] | [6] | [7]

Nc1ccc(Cl)cc1N
active: [1] 50 µM
inactive: [2]

CN(C)c1ccc(C(=O)c2ccc(N(C)C)cc2)cc1
inactive: [1] | [2]

CCCCCCCCn1sccc1=O
inactive: [1] | [2]

Cc1cccc(N)c1N
inactive: [1] | [2]

CC(C)(OOC(C)(C)c1ccccc1)c1ccccc1
inactive: [1] | [2]

CCOC(=O)[C@]1(c2ccccc2)Oc2ccccc2[C@@H]1N
inactive: [1]
active: [2] 1.38 µM

[Cl-].[Cl-].[Hg+2]
active: [1] 7.02 µM | [2] 39.4 µM

Brc1ccc(Oc2ccccc2)cc1
inactive: [1] | [2] | [5] | [6] | [7]

CCCCC(CC)COC(=O)c1ccc(C(=O)OCC(CC)CCCC)c(C(=O)OCC(CC)CCCC)c1 (centres undefined)
inactive: [8] | [9] | [10] | [4] | [3]

CCNS(=O)(=O)C(F)(F)C(F)(F)C(F)(F)C(F)(F)C(F)(F)C(F)(F)C(F)(F)C(F)(F)F
inactive: [1] | [2]

CCC(C)c1ccc(O)cc1 (centres undefined)
not listed: [5] | [6] | [7]
inactive: all other assays above

Oc1ccc2ccc3cccc4ccc1c2c34
inactive: [8] | [4] | [1] | [2]
active: [9] 151 µM | [4] 22.7 µM

Clc1ccc(C(c2ccc(Cl)cc2)C(Cl)(Cl)Cl)cc1
inactive: [8] | [10] | [4] | [3] | [2]

CC(C)(C)C(O)(CCc1ccc(Cl)cc1)Cn1cncn1 (centres undefined)
inactive: [8] | [9] | [10] | [3] | [2]

c1ccc2c(c1)-c1cccc3cccc-2c13
inactive: [8] | [9] | [10] | [4] | [3]

CC(C)(O)c1cnn2c(-c3ccc(F)c(-c4c(F)cccc4C#N)c3)cnc2n1
inactive: [1] | [2]

ClC1=C(Cl)C2(Cl)C3C(Cl)C=CC3C1(Cl)C2(Cl)Cl (centres undefined)
inactive: [1] | [2]

CCC[CH2][Sn]([Cl])([CH2]CCC)[CH2]CCC
inactive: [8] | [10] | [4]
active: [3] 0.649 µM | [1] 8.22 µM | [2] 3.44 µM

Clc1ccc(C(c2ccc(Cl)cc2)C(Cl)Cl)cc1
inactive: [3] | [1] | [2]
